ATXN viability: reduces viability in counter-screen for ATXN expression inhibitors; S2 cells (HEK-293 line with an ATXN2-luciferase reporter) viability, CellTiter-Fluor protease fluorescence, 24 h; Potency, µM (doses to about 56.7 µM), actives largely listed as cytotoxic; 400,000 compounds, 0.49% hits; further: nearly all actives have a fitted effect of over 40% in size
ATXN2 expr inh: reduces ATXN2 reporter expression in HEK-293 cells; HEK-293 ATXN2-luciferase reporter, luminescence, 24 h; 360,000 compounds, 0.72% hits; Potency, µM (highest dose often 57 µM), for the others: top-dose activity change, negative = inhibition, most hits filed as inhibitors; AID 1745845; further: on the % scale 0 is the no-effect control and ±100 the full control effect; nearly all actives have a fitted effect of over 55% in size
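ATXN2-luciferase reporter cells (luciferase flanked by upstream and downstream ATXN2 gene portions) were treated 24 h at 37 °C with compounds at up to 57 uM. SteadyGlo luminescence gave expression; GF-AFC fluorescence gave viability.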
A549 viability: kills or reduces viability of A549 cells in Nrf2 counter-screen; A549 ARE-Fluc cells, CellTiter-Fluor viability, 18-24 h; Potency, µM (top dose mostly 46 µM), for inactives: top-dose activity change, negative = cytotoxicity, hits mostly inhibitors; 390,000 compounds, 0.16% hits; further: on the % scale 0 is the no-effect control and ±100 the full control effect
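A549 ARE_Fluc cells in 5% FBS OPTI-MEM were exposed to compounds in concentration-response for 18-24 h at 37 deg C. Viability was read by CellTiter-Fluor fluorescence (Ex 405/Em 525) after 30 min, before the luciferase read.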
TGFb inhibitor: TGF-b pathway inhibition. HepG2 CAGA-GFP TGF-b/SMAD3 reporter, GFP fluorescence, 18 h; TGF-beta stimulated, 500 pg/mL final. Potency, µM (top dose mostly 46.1 µM), inactives show at the top dose activity, negative = inhibition, actives largely listed as inhibitors. 410,000 compounds, 1.2% hits. AID 588855; further: on the % scale 0 is the no-effect control and ±100 the full control effect; nearly all actives have a fitted effect of over 65% in size
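Read-out: total well GFP (ex488/em500-530) summed from mean per-cell fluorescence. Cells: HEPG2 CAGA-GFP, 1% FBS DMEM, 18 h at 37 degrees C with 500 pg/mL final TGF-beta. Unstimulated wells served as the full-inhibition control; stimulated DMSO wells = 0%.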
Nrf2 inh: inhibitors of Nrf2 signaling; A549 ARE-Fluc reporter, luciferase luminescence, 18-24 h; Potency, µM (series often up to 46 µM), without a hit: at the highest dose activity change, negative = inhibition, most hits filed as inhibitors; 360,000 compounds, 2.1% hits; AID 504444; further: on the % scale 0 is the no-effect control and ±100 the full control effect; nearly all actives have a fitted effect of over 60% in size
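Concentration-response testing used A549 ARE_Fluc cells at 5000 cells/well. Following an 18-24 h compound incubation, viability was read by fluorescence (Ex 405/Em 525) and luciferase output by luminescence.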
HepG2 tox-1: HepG2 cytotoxicity, counter-screen for TGF-b inhibitors | HepG2 CAGA-GFP viability, ATP luminescence, 18 h | Potency, µM (titrated, usually from 46.1 µM), for the others: at the top dose activity change, negative = cytotoxicity, usual class: cytotoxic | 410,000 compounds, 0.76% hits
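HepG2 CAGA-GFP cells (1000/well, DMEM with 1% FBS) received compound, then TGF-beta at 500 pg/mL final, and were incubated 18 hours at 37 degrees C. Viability was read by CellTiter-Glo luminescence. Media-only wells were set as complete cell-killing and DMSO as no toxicity.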
TGFb CAGA inh: confirmation of TGF-b signaling inhibitors in HepG2 reporter cells; shares compounds with TGFb inhibitor; HepG2 CAGA-GFP TGF-b reporter, GFP fluorescence, 18 h; cells stimulated with TGF-beta, 500 pg/mL; Potency, µM (titrated, usually from 46.1 µM), inactives show top-dose activity, negative = inhibition, hits mostly inhibitors; 1,600 compounds, 63% hits; further: on the % scale 0 is the no-effect control and ±100 the full control effect; nearly all actives have a fitted effect of over 65% in size
HepG2 tox-2: counter-screen for TGF-b inhibitors: cytotoxicity in HepG2 cells. shares compounds with TGFb inhibitor. Potency, µM (top dose mostly 46.1 µM), for inactives: at the top dose activity, negative = cytotoxicity, usual class: inhibitors. HepG2 CAGA-GFP viability, ATP luminescence, 18 h; cells stimulated with TGF-beta, 500 pg/mL. 1,600 compounds, 27% hits; further: on the % scale 0 is the no-effect control and ±100 the full control effect; nearly all actives have a fitted effect of over 70% in size
TGFb CCL64 inh: TGF-b inhibition, CCL64 orthogonal assay; shares compounds with TGFb inhibitor; CCL64 CAGA-GFP reporter, TGF-b stimulated, GFP fluorescence, 18 h; Potency, µM (titrated, usually from 46.1 µM), inactives show at the top dose activity, negative = inhibition, usual class: inhibitors; 1,600 compounds, 41% hits; AID 720536; further: nearly all actives have a fitted effect of over 65% in size
COP TGFb inh: validation of TGF-b inhibitors in HepG2 COP promoter reporter; AID 720537; shares compounds with TGFb inhibitor; Potency, µM (top dose mostly 46.1 µM), for inactives: at the highest dose activity, negative = inhibition, most hits filed as inhibitors; 1,600 compounds, 3% hits; HepG2 COP-GFP TGF-b reporter, GFP fluorescence, 18 h; cells stimulated by added recombinant TGF-beta; further: nearly all actives have a fitted effect of over 70% in size
Starred values were filed as active, the others as inactive; i = inactive; ? = inconclusive; . = not tested or not shown. A selection: hits, their analogues and other compounds. The true share with any hit is near 3.8%. The call rests on the fitted dose curve; in most records, active means well fitted curve in the direction sought with a large enough effect; inconclusive means small, poorly fitted or top-dose-only effect, or another doubt; inactive means no such curve, though single readings can be large; an effect the other way counts as inactive or inconclusive. Potency means the concentration at half of the fitted maximal effect.

SMILES	ATXN viability	ATXN2 expr inh	A549 viability	TGFb inhibitor	Nrf2 inh	HepG2 tox-1	TGFb CAGA inh	HepG2 tox-2	TGFb CCL64 inh	COP TGFb inh
CCOC(=O)C1=CCN(S(=O)(=O)c2ccccc2F)C1c1cccc(Cl)c1 (stereo not given)	?	-22%	.	11µM*	.	-18%	?	3%	?	-1%
CC(C)CCNC(=O)C(c1ccco1)N(Cc1cccs1)C(=O)Cn1nnc2ccccc21 (stereo not given)	i	3%	-3%	7.1µM*	-11%	18%	?	9%	?	1%
Cc1ccnc(Nc2nc(-c3ccccc3)cs2)c1	i	.	1%	10µM*	?	-71%	-26%	-4%	0%	6%
CC1CN(S(=O)(=O)c2ccc(C(=O)Nc3nnc(-c4ccco4)o3)cc2)CC(C)O1 (stereo not given)	i	-17%	-2%	-8%	?	-28%	.	.	.	.
Cc1ccccc1C(=O)c1c[nH]c(C(=O)N2CCN(c3ccccc3F)CC2)c1	i	-3%	6%	?	?	15%	13µM*	-19%	?	3%
Cc1ccc(-c2nc(Nc3cccc(O)c3)c3ccccc3n2)cc1	i	-30%	8%	?	2%	-71%	.	.	.	.
C/C(CCC(C)C)=N\NC(=S)NCc1ccccc1	i	9%	15%	0%	2%	-16%	.	.	.	.
CCCCN(C)CCCNC(=O)Cn1ncc2c3ccccc3n(Cc3cccc(Cl)c3)c2c1=O	i	-20%	13%	1%	11%	-1%	.	.	.	.
C/C(=N\NC(=O)c1ccccc1OCCOc1ccccc1)c1ccccc1F	?	-13%	?	20µM*	?	-19%	?	?	?	57%
Cc1cc(C)c(-c2csc(NC(=O)C3=NN(c4ccccc4)C(=O)CC3)n2)c(C)c1	?	.	-12%	?	?	-19%	6.5µM*	-13%	-1%	-5%
COc1ccc(/C=C/C(=O)c2ccc(NC3=NCCCS3)cc2)cc1OC	i	-13%	6%	13µM*	-9%	-3%	9.2µM*	16µM*	26µM*	-10%
O=c1c(Br)c(Br)cnn1-c1ccccc1	.	5.3µM*	?	10µM*	-18%	13µM*	4.6µM*	8.2µM*	4.6µM*	?
CN[C@H]1C[C@@H](c2ccccc2)N(C(C)=O)C[C@H]1CO	i	16%	.	-15%	.	-71%	.	.	.	.
COc1cc(C(=O)Oc2ccccc2/C=N/NC(=O)c2ccc(C)cc2)cc(OC)c1OC	?	-10%	-15%	13µM*	-8%	-3%	?	?	-28%	-7%
Cc1ccc2c(c1)CN(CCNC(=O)c1ccc3nc(C)[nH]c3c1)CC(C)O2 (stereo not given)	i	.	.	.	.	.	.	.	.	.
Cc1ccccc1C(=O)N1CC/C(=N\OS(=O)(=O)O)c2ccc(Cl)cc21	i	-2%	.	.	.	.	.	.	.	.
COC(=O)C1CCC(=O)N1C(c1ccc(OC)cc1)c1cc(OC)c(OC)c(OC)c1 (stereo not given)	?	4%	-20%	2µM*	?	2%	?	-2%	5.8µM*	?
c1ccc(Sc2ncnc3ccccc23)cc1	i	27%	2%	10µM*	-14%	-36%	10µM*	?	?	40%
CC(C)(C)C(=O)Nc1ccc2nc(SCCOc3ccccc3Cl)sc2c1	i	?	-4%	-14%	-21%	3%	.	.	.	.
COc1cccc2c1C(=O)/C(=C/c1ccc(N(C)C)cc1)C2	.	.	.	-3%	.	-35%	.	.	.	.
Nc1cc2[nH]c(=O)c3ccccc3c2cc1[N+](=O)[O-]	?	-1%	-24%	11µM*	?	-10%	?	?	?	71%
CN(C)CCC(=O)C(Cc1ccccc1)c1ccccc1 (stereo not given)	i	-6%	-16%	7.9µM*	-5%	20µM*	4.1µM*	15µM*	10µM*	?
CCOc1ccccc1C(C(=O)NC1CCCCC1)N(C(=O)c1csnn1)C1CC1 (stereo not given)	i	19%	-23%	7%	-18%	6%	.	.	.	.
CC(C)CNC(=O)Nc1cc(C(=O)NCc2ccc(C(C)C)cc2)ccc1N1CCCC1	?	-9%	-10%	-1%	.	-5%	.	.	.	.
COc1ccc(/C=N\NC(=O)c2ccccc2[N+](=O)[O-])cc1COc1c(F)c(F)c(F)c(F)c1F	i	0%	5%	8.9µM*	?	-4%	2.6µM*	?	?	33%
CCOc1ccc2nc(SCC(=O)NCc3ccc(S(N)(=O)=O)cc3)[nH]c2c1	i	1%	10%	-10%	3%	-16%	.	.	.	.
CC(=O)Nc1ccc(N/C(N)=N/c2nc(C)cc(C)n2)cc1	i	13%	0%	10%	-29%	0%	.	.	.	.

Bioassay records from PubChem BioAssay.
